Source: PubChem BioAssay (several laboratories)
PP5 primary = PP5 phosphatase inhibitors, primary screen, biochemical, fluorescence; Serine/threonine-protein phosphatase 5 (Homo sapiens), P53041; purified PP5c, OMFP substrate fluorescence; inhibition, % at 6.7 µM; actives 0.18% (n = 320,000); AID 1987, 2009;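 active = inhibition above the campaign's mean inhibition across all tested compounds plus 3 SD, cut at about 9.5% in these data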;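 also: 0% = DMSO only and 100% = 100 µM cantharidin control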
Target sequence (P53041 whole entry, looked up): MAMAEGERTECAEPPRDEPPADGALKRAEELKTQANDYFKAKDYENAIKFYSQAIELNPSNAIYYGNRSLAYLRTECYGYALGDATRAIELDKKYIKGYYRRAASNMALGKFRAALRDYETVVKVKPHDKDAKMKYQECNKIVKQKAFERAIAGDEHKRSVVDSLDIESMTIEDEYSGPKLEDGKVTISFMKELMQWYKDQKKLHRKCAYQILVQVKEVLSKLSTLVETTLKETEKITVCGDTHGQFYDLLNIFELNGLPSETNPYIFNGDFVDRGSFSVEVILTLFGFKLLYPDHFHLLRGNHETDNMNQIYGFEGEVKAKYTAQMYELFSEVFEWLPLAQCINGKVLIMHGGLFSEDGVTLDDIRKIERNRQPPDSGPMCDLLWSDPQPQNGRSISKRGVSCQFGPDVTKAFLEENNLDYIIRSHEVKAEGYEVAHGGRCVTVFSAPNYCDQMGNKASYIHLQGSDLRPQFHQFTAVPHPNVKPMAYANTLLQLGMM
Beta apoptosis = inhibitors of cytokine-induced beta cell apoptosis, primary screen, luminescence; INS-1E cytokine-induced death, ATP luminescence, 48 h; percent of positive-control rescue, neutral wells zero; actives 0.8% (n = 300,000); protection from apoptosis, % (test concentration not listed); AID 435005, 2010;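 active = Every replicate reaches about 75%, or at least half do and their mean reaches it too, limit read from the data; inconclusive = At least half of replicates reach the limit but their mean does not; inactive = Under half of replicates reach the limit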;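 also: 0% = cytokine-treated negative control wells and 100% = positive control rescue; higher means more ATP so stronger rescue from cytokine killing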
PP1 inh = PP1-alpha phosphatase inhibitors, primary screen, counter-screen for PP5 inhibitor project, biochemical, fluorescence, OMFP substrate, single point. inhibition, % at 6.7 µM. purified PP1alpha. AID 2235, 2010. actives 0.9% (n = 320,000);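 active = inhibition above the mean inhibition of all tested compounds plus 3 SD, computed separately for each screening campaign, cut at about 15% in these data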
Mdm2 MdmX PPI = inhibitors of human Mdm2-MdmX association, primary screen, cell-based, luminescence, split luciferase, SaOS-2, uHTS. Protein Mdm4 (Homo sapiens) + E3 ubiquitin-protein ligase Mdm2 (Homo sapiens), …. SaOS-2 split-luciferase Mdm2/MdmX complementation. inhibition, % at 8 µM. actives 3% (n = 330,000). AID 485346, 2010;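 active = inhibition of at least 50% at 8 µM in the primary screen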
Calb FLC = C. albicans growth inhibition with fluconazole, primary screen, CaCi-2 strain, Alamar Blue fluorescence. C. albicans CaCi-2 (fluconazole-resistant clinical isolate) + fluconazole, 48 h. growth inhibition, % (test concentration not listed). actives 0.57% (n = 300,000). AID 1979, 2009;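 active = growth inhibition above about 58% in most replicates, limit read from the data, passing the limit was not always enough; inconclusive = exactly half the replicates above a set limit; inactive = most replicates below a set limit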;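 also: all wells also contain fluconazole at 8 µg/ml as a sub-toxic cotreatment; 0% = median of DMSO wells and 100% = median of geldanamycin control wells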
CSC inhib = cancer stem cell viability inhibitors, primary screen, luminescence; AID 2717, 2010; cancer stem cell-like cells viability; inhibition, % at 7.5 µM; actives 1.1% (n = 300,000); in the data active = inhibition above about 75%; inconclusive = no clear call, values can overlap the other calls; tested in HMLE shEcad cells
Mdm2-MdmX conf = Mdm2-MdmX complex disruptors, retested hits, confirmation, luminescence, single concentration; shares compounds with Mdm2 MdmX PPI; Mdm2-MdmX binding, luminescent assay; inhibition, % at 8 µM; actives 55% (n = 10,000); AID 489028, 2010; in the data active = inhibition above about 40%
FLuc counter = full-length luciferase signal inhibition, confirmation, counter-screen for Mdm2/MdmX interaction inhibitor project, cell-based, single concentration, SaOS-2; shares compounds with Mdm2 MdmX PPI; SaOS-2 full-length luciferase counterscreen, luminescence; inhibition, % at 8 µM; actives 77% (n = 6,200);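 active = mean inhibition at 8 µM reaching about 37%, which flags the compound as non-specific, limit read from the data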;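 also: p53-null SaOS-2 cells with luciferase driven by a doxycycline-inducible promoter; compound on cells about two nights before reading with doxycycline added after day one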
The depositor's hits bear a star. Only some compounds are listed: those with a hit (about 4.9% of all), similar ones and a draw of the others.

How did COc1ccc(-c2csc3ncnc(N4CCN(S(=O)(=O)c5ccc(C(C)=O)cc5)CC4)c23)cc1 do in these assays?
PP5 primary: 2.5; PP1 inh: 7.6; Mdm2 MdmX PPI: 33.2; Calb FLC: 15.5; CSC inhib: -0.1

Results for CCc1ccccc1NC(=S)N=Nc1c(O)n(C)c2ccc(S(=O)(=O)N3CCOCC3)cc12 ?
PP5 primary: 0.9; PP1 inh: 0.7; Mdm2 MdmX PPI: 51.8*; Calb FLC: 68.7; CSC inhib: 39.9; Mdm2-MdmX conf: 60.5*; FLuc counter: 52.9*

How did COc1ccc([N+](=O)[O-])cc1NS(=O)(=O)c1ccccc1 do in these assays?
PP5 primary: 0.3; Beta apoptosis: -2.8; PP1 inh: -3.8; Mdm2 MdmX PPI: -27.4; Calb FLC: 1.8; CSC inhib: -2.7

What do the screens show for `Cc1sc2ncn(CC(=O)NCCCC(=O)Nc3ccc(C(C)C)cc3)c(=O)c2c1C`?
PP5 primary: 3.4; Beta apoptosis: 9.9; PP1 inh: -4.1; Mdm2 MdmX PPI: 82.3*; Calb FLC: 0.0; CSC inhib: 17.2; Mdm2-MdmX conf: 42.5*; FLuc counter: 29.2

What do the screens show for `CCOc1ccc(N(CC(=O)NC2CCCCC2)C(=O)CSc2nnc(COc3ccccc3)o2)cc1`?
PP5 primary: 0.5; Beta apoptosis: 4.8; PP1 inh: 0.6; Mdm2 MdmX PPI: 54.7*; Calb FLC: 4.1; CSC inhib: -9.1; Mdm2-MdmX conf: 31.6

Results for CC(C)c1ccc(N(CC(=O)NCC2CCCO2)C(=O)Cn2nnc(-c3cccs3)n2)cc1 (stereo not drawn) ?
PP5 primary: 1.2; Beta apoptosis: -6.0; PP1 inh: 3.3; Mdm2 MdmX PPI: 7.8; Calb FLC: 1.5; CSC inhib: -4.0

Results for CCN(CC(=O)Nc1cc(Cl)ccc1C)C(=O)c1oc2ccc(OC)cc2c1C ?
PP5 primary: -0.8; Beta apoptosis: -5.3; PP1 inh: -4.5; Mdm2 MdmX PPI: 15.7; Calb FLC: 7.3

Results for CCOC(=O)CSc1nc2cc(C(=O)NCc3ccco3)ccc2c(=O)n1-c1ccc(F)cc1 ?
PP5 primary: -0.1; PP1 inh: -2.6; Mdm2 MdmX PPI: 71.1*; Calb FLC: 5.4; CSC inhib: -0.3; Mdm2-MdmX conf: 13.4; FLuc counter: 83.1*

Results for COc1cccc(NC(=O)CCCNC(=O)Cn2cnc3sc(C)c(C)c3c2=O)c1 ?
PP5 primary: 1.7; Beta apoptosis: -3.0; PP1 inh: -2.8; Mdm2 MdmX PPI: 6.3; Calb FLC: 10.3; CSC inhib: 4.4

What do the screens show for `O=C(O)c1ccc(S(=O)(=O)N2CCCc3ccccc32)cc1`?
PP5 primary: 2.4; Beta apoptosis: 2.8; PP1 inh: 0.5; Mdm2 MdmX PPI: 9.7; Calb FLC: 20.4; CSC inhib: 5.3

Results for CCOc1ccc(N(CC(=O)NCc2ccco2)C(=O)CCC(=O)Nc2ccccn2)cc1 ?
Mdm2 MdmX PPI: -11.5; Calb FLC: 25.1

What do the screens show for `COC(=O)c1c(NC(=O)Cc2ccccc2)sc2c1CC(C)(C)NC2(C)C`?
PP5 primary: 1.0; Beta apoptosis: -7.1; PP1 inh: -4.0; Mdm2 MdmX PPI: 22.1; Calb FLC: 25.4; CSC inhib: -5.8

Results for Cn1nc([N+](=O)[O-])c2c(-c3nc4ccccc4s3)c(N)n(C3CCCCC3)c2c1=O ?
PP5 primary: 0.4; Beta apoptosis: -4.0; PP1 inh: -0.5; Mdm2 MdmX PPI: 51.3*; Calb FLC: -17.0; CSC inhib: 23.8; Mdm2-MdmX conf: 6.0
